# In PubChem BioAssay (NCI):
# About 83,000 compounds went through this panel and 20% of them were active in at least one assay; those are over-represented in the sample as a whole.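 Cells were grown in 96-well plates and exposed to the test compound at a single concentration for 48 hours; results are reported as percent growth, with values below 10 considered active.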 A number with no mark means an inactive call. Activity calls are given as the source filed them.
# What was measured:
# Experiment in all cases: NCI-60 one-dose screen, 48 h (100 = growth as untreated, 0 = no growth, -100 = all killed)
# Conditions in all cases: 10 µM unless noted
# SK-MEL-2 melanoma = system: SK-MEL-2 melanoma
# EKVX NSCLC = system: EKVX NSCLC
# SN12C renal = system: SN12C renal
# UO-31 renal = system: UO-31 renal
# TK-10 renal = system: TK-10 renal
# ACHN renal = system: ACHN renal
# CAKI-1 renal = system: CAKI-1 renal
# A498 renal = system: A498 renal
# CCRF-CEM leukemia = system: CCRF-CEM leukemia
# MOLT-4 leukemia = system: MOLT-4 leukemia
Structure (SMILES),growth (SK-MEL-2 melanoma),growth (EKVX NSCLC),growth (SN12C renal),growth (UO-31 renal),growth (TK-10 renal),growth (ACHN renal),growth (CAKI-1 renal),growth (A498 renal),growth (CCRF-CEM leukemia),growth (MOLT-4 leukemia)
c1ccc(-c2oc(-c3ccccc3)c(CN3CCCCC3)c2CN2CCCCC2)cc1,48.4%,41%,31.2%,18.5%,42.2%,44.9%,38.1%,17.5%,24.1%,15.2%
O=C1NC(=O)C(Cc2ccc(OCc3ccc(-c4ccc(Cl)cc4Cl)cc3)cc2)S1 (stereo not given),49.8%,37.8%,59.5%,34.1%,72.9%,55.2%,32.7%,83.4%,42.2%,17%
Cc1c2cnccc2c(C)c2c1c1cc(C#N)ccc1n2C,-75.4% (active),-3.54% (active),-5.29% (active),-4.29% (active),-13% (active),-2.32% (active),6.63% (active),-65.6% (active),-16.8% (active),-11.2% (active)
COCCOc1cc2ncnc(N3CCN(c4cc(S(C)(=O)=O)c(C)cc4Cl)CC3)c2cc1OCCOC,95.3%,90.4%,87.2%,61.8%,104%,100%,101%,88.2%,89.5%,79.4%
Cc1ccc(NC(=O)Cn2cc(CN3CCN(c4ccnc5cc(Cl)ccc45)CC3)nn2)cc1,114%,80.7%,93.9%,62.7%,95.4%,81.1%,73.1%,88%,-31.6% (active),-15.7% (active)
Cc1[nH]c(C(=O)Nc2ccc(C(=O)N3CCN(c4cc5c(cc4F)c(=O)c(C(=O)O)cn5C4CC4)CC3)cc2OC(C)C)c(Cl)c1Cl,105%,80.5%,31.2%,56.2%,82.7%,67.9%,74.8%,55.6%,53%,93.3%
N#C/C(=C\c1c(-c2ccccc2)[nH]c2ccccc12)C(N)=O,111%,83.7%,94.2%,93.4%,124%,88.8%,63.2%,73.7%,66.1%,61.6%
Cc1cc(C(=O)O)c(C)n1-c1cccc(C(=O)O)c1,18.8%,98.5%,83.7%,85.5%,95.8%,-8.94% (active),13.8%,93%,108%,62.9%
Cc1c(O)cc(-c2cnc(Nc3ccccc3)s2)c(O)c1C,99.4%,87.9%,94%,86.9%,134%,91.6%,86.9%,75.1%,78.5%,62.8%
O=C1/C(=C/c2ccccc2O)CC/C1=C\c1ccccc1O,105%,56.9%,27.7%,46.4%,160%,70.2%,92.4%,108%,1.74% (active),6.67% (active)
CC(=O)n1nc(C(=O)OC(C)(C)c2ccccc2)c2ccccc21,105%,100%,86.9%,93.2%,101%,100%,84.5%,96.8%,83.1%,96.9%
Cc1cc(N2CCN(CCNc3ccnc4cc(Cl)ccc34)CC2)nc(N2CCOCC2)n1,83.8%,65.4%,73%,43.7%,84.9%,77.3%,57.9%,45.2%,75.5%,47.6%
C=CCSc1nnc(NC(=O)CCl)s1,103%,100%,95.2%,95.5%,108%,94.5%,93.3%,90.3%,77.2%,90.7%
